Screens deposited in PubChem by National Center for Advancing Translational Sciences (NCATS).
Rows were chosen to be rich in hits. Some 7.3% of all compounds tested hit in one or more screens of this group.
Rab9 promoter act: qHTS Assay for Rab9 Promoter Activators. actives 2.8% (n = 320,000). Huh7 Rab9 promoter-luciferase reporter, luminescence, 24 h. Potency, µM (series often up to 9.22 µM), for inactives: at the highest dose activation, negative = inhibition, hits mostly activators; note: % of control where 0% means no effect; nearly all actives have a fitted effect of over 60% in size
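Luminescence read-out: Huh7 cells stably expressing Rab9-luciferase, treated 24 h with compound at 37 °C, then lysed with luciferase reagent for 10 min at ambient before reading.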
FLuc modulator: qHTS profiling assay for firefly luciferase inhibitor/activator using purifed enzyme and Km concentrations of substrates (counterscreen for miR-21 project); Luciferin 4-monooxygenase (Photinus pyralis), P08659; purified FLuc, Km substrates, luminescence inhibition; Potency, µM (titrated, usually from 57.5 µM), inactives show at the highest dose activity change, negative = inhibition, actives largely listed as inhibitors; actives 6.9% (n = 360,000); AID 588342, 2011;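 note: plate controls were vehicle for no effect and reference inhibitor for full effect; nearly all actives have a fitted effect of over 55% in size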
Target sequence (P08659 whole entry, looked up): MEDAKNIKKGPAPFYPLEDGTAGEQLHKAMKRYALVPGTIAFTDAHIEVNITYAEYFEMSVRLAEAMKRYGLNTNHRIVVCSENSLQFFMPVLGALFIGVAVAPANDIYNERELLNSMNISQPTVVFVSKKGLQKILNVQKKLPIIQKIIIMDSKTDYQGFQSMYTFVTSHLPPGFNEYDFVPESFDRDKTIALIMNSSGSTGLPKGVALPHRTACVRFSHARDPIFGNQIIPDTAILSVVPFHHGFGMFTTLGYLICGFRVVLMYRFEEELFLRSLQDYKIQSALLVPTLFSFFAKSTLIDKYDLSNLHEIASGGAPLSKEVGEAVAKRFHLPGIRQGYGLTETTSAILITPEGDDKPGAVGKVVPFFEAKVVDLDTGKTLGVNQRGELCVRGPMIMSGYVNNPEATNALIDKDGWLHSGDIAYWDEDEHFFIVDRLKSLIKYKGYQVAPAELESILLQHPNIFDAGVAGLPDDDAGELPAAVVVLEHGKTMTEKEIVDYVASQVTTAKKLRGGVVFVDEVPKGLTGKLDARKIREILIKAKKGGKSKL
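Biochemical qHTS of compounds, final roughly 60 µM downward over six points, against 10 nM purified firefly luciferase using Km concentrations of substrates (10 uM D-luciferin, 10 uM ATP) in Tris acetate pH 7.5 buffer; luminescence output.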
SMN2 splice up: qHTS Assay for Enhancers of SMN2 Splice Variant Expression | HEK293 SMN2-luciferase splicing reporter, luminescence, 30-36 h | Potency, µM (top dose mostly 46.1 µM), for the others: at the top dose activity change, positive = activation, usual class: activators | actives 2.8% (n = 210,000); note: % of control where 0% means no effect; nearly all actives have a fitted effect of over 55% in size
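qHTS luciferase splicing reporter: luminescence rises when SMN2 exon 7 is included in transfected HEK293 cells. Compound exposure lasted 30-36 h at 37C, with 4.5 mM final sodium butyrate as control, followed by a ONE-Glo read.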
ELG1 genotox: qHTS screen for small molecules that induce genotoxicity in human embryonic kidney (HEK293T) cells expressing luciferase-tagged ELG1; HEK293T ELG1-luciferase reporter, luminescence, 16 h; Potency, µM (titrated, usually from 46 µM), for inactives: top-dose activity change, positive = activation, usual class: activators; actives 1.3% (n = 330,000); note: % of control where 0% means no effect; nearly all actives have a fitted effect of over 60% in size
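16 hr compound incubation (37 °C, 5% CO2) of HEK293T cells carrying luciferase-tagged ELG1; luciferase then measured by ONE-Glo luminescence after 30 min at RT.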
p53 reactivation: qHTS assay for re-activators of p53 using a Luc reporter. H1299 p53-A138V BP100-luciferase reporter, luminescence, 24 h. Potency, µM (highest dose often 92.2 µM), without a hit: at the highest dose activity change, positive = activation, most hits filed as activators. actives 0.063% (n = 320,000). AID 504706, 2011; note: % of control where 0% means no effect; nearly all actives have a fitted effect of over 45% in size
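p53-null H1299 cells stably carrying temperature-sensitive p53-A138V and a BP100-luciferase reporter were pinned with compounds (4-point, 1:5 series) and held 24 hrs at 37 deg C. Luminescence was read 10 min after detection reagent.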
NPC1 promoter act: qHTS Assay for NPC1 Promoter Activators; Potency, µM (titrated, usually from 9.22 µM), for inactives: at the highest dose activation, most hits filed as activators; AID 485313, 2010; Huh7 NPC1 promoter luciferase reporter, 24 h; actives 2.4% (n = 320,000); note: % of control where 0% means no effect; nearly all actives have a fitted effect of over 60% in size
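Readout is luciferase luminescence, reflecting NPC1 promoter activation in stably transfected Huh7 cells after 24 h compound exposure at 37 °C in reduced-serum medium with 10% FBS.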
Numbers without * were called inactive; ? = inconclusive; nt = not tested or not shown; ! = repeats disagree; [ ] = another dose, or the depositor's remark. Calls come from the whole dose curve; as a rule, active = well fitted curve in the direction sought with a large enough effect; inconclusive = small, poorly fitted or top-dose-only effect, or another doubt; inactive = no such curve, though single readings can be large; an effect the other way counts as inactive or inconclusive. Potency is the fitted concentration of half-maximal effect.

SMILES	Rab9 promoter act	FLuc modulator	SMN2 splice up	ELG1 genotox	p53 reactivation	NPC1 promoter act
CCn1ccc(C(=O)Nc2cccc(Cl)c2)n1	1.4µM*	11µM*	13µM*	?	1%	3.5µM*
Cc1ccccc1NC(=O)CSc1nc(-c2ccco2)nc2cc(=O)[nH]n12	nt	-14%	nt	nt	nt	nt
O=C(NCc1ccc2c(c1)CCN2C(=O)c1ccncc1)c1ccc(Cl)cc1	nt	-1%	nt	nt	nt	nt
COc1ccccc1-c1noc(-c2ccccc2C(=O)NCC2CCCO2)n1 (stereo unspecified)	1%	15µM*	nt	-3%	17%	1%
COc1cc(C)ccc1OCC(=O)OCC(=O)c1cc(C)n(CC2CCCO2)c1C (stereo unspecified)	1%	?	nt	3%	-2%	0%
COCCCNC(=O)Cn1c(=O)n(-c2cccc(C)c2)c(=O)c2c1c1cc(C)ccc1n2C	nt	-2%	nt	nt	nt	nt
O=C(Cn1nc2c(cc1=O)CCCC2)NCc1ccccc1	nt	2%	nt	nt	nt	nt
COc1ccc(CNC(=O)c2c(C)nc3ccccn23)cc1	-2%	1%	-66%	-7%	7%	-1%
Cc1cc(C(=O)NN=C2CCCCCCC2)c2ccccc2n1	-3%	-2%	nt	1%	0%	-1%
Cc1cccc(N2CCN(C(c3ccccc3)c3nnc(-c4ccccc4Cl)o3)CC2)c1C (stereo unspecified)	nt	?	2%	nt	nt	nt
CCOc1ccc(NS(=O)(=O)c2ccc(C(=O)NC3CCC(O)CC3)cc2)cc1 (stereo unspecified)	1%	13%	nt	15%	0%	-3%
CSc1ccc(-c2nnn(Cc3ccc(C)cc3)n2)cc1	?	11µM*	18%	?	?	?
O=C1CCCN1CCCNCC(O)c1ccccc1 (stereo unspecified)	-4%	-2%	nt	-5%	-3%	0%
Cc1ccc(-c2nnn3c2nc(NCc2ccc4c(c2)OCO4)c2ccccc23)cc1	nt	3%	2%	nt	nt	nt
O=C1CCS/C(=N\N=C\c2ccc(Cl)cc2Cl)N1	?	19µM*	nt	?	2%	?
CN(CCO)c1nc(N)c2c(N)nc3c(c2c1C#N)CC(=O)N3C1CCCC1	-3%	-18%	-29%	-4%	-2%	-8%
Cc1cc(C(=O)N2CCN(c3ccccc3Cl)CC2)c(C)o1	nt	nt	nt	7%	?	nt
Fc1cccc2sc(N3CCCCC3)nc12	?	19µM*	?	13µM*	?	?
Cn1/c(=N/N=C/c2ccc([N+](=O)[O-])cc2)sc2ccccc21	6%	2.1µM*	17%	?	19%	24%
NNC(=O)c1ccc2ccccc2n1	1%	-5%	13%	1%	0%	1%
COc1cc([N+](=O)[O-])ccc1N1C(=O)C2C3C=CC(C4CC34)C2C1=O (stereo unspecified)	0%	13µM*	-14%	-3%	13%	-10%
C=CCSc1nnc(-c2ccccc2N=Cc2c(C)[nH]n(-c3ccccc3)c2=O)c(=O)[nH]1	-4%	?	-2%	-8%	5%	6%
Cc1ccc(CCNC(=O)c2cc3sccc3n2Cc2ccc(F)cc2)cc1	nt	0%	-7%	nt	nt	nt
Cc1ccccc1OCC(=O)Nc1cccc(S(=O)(=O)NC2=NCCC2)c1	16%	2.1µM*	nt	9%	?	13%
O=C(NC(=S)Nc1ccc(N2CCCCC2)cc1)c1cccs1	2.2µM*	5.4µM*	-1%	2.9µM*	?	1.3µM*
SMILES	Rab9 promoter act	FLuc modulator	SMN2 splice up	ELG1 genotox	p53 reactivation	NPC1 promoter act
CCCCc1ccc(NC(=O)CSc2nc3ccccc3nc2N2CCOCC2)cc1	nt	-8%	-2%	nt	nt	nt
O=C(CCC(=O)c1cccs1)Nc1ccc(N2CCCCC2)cc1	11%	19µM*	-6%	13%	10%	11%
NC(=O)c1cnn(-c2cc(Oc3ccccc3)ncn2)c1N	2.5µM*	?	nt	?	16%	3.2µM*
Oc1c(C=NCc2ccncc2)sc2ccccc12	2%	?	?	?	?	13%
O=C1C2C3C=CC(CO)(O3)C2C(=O)N1c1ccc(-c2ccccc2)cc1 (stereo unspecified)	10%	19µM*	17%	?	?	13%
CCCCCCCCCCCCCC(=O)N[C@H](C)[C@@H](O)c1ccccc1	nt	nt	4%	nt	nt	nt
Cc1cc(N=Nc2ccc(Cl)cc2)cc(CN2CCCC2)c1O	22%	?	nt	10%	-3%	0%
COc1cccc(NC(=O)Cn2c(=O)n(-c3cccc(OC)c3)c(=O)c3c4c(sc32)CCCC4)c1	nt	-2%	-3%	nt	nt	nt
CCOc1ccc(/C=C2\SC(=S)N(CCC(=O)Nc3ccc(C(=O)O)cc3)C2=O)cc1	-8%	2.7µM*	nt	13%	nt	3%
Cn1c(=O)c2c(ncn2C[C@@H](O)CO)n(C)c1=O	nt	nt	-17%[20.6 µM]	nt	nt	nt
CCN(CC)c1ccc(/C=C(/C#N)C(=O)NC(C)C)o1	27%	?	25%	19%	3%	8%
Cc1ccc(N=Nc2c(O)ccc3cc(S(=O)(=O)O)ccc23)cc1	nt	nt	-6%[9.22 µM]	nt	nt	nt
Cc1cccc(-c2nc3c(cnn3-c3ccccc3)c(=O)n2-c2cccc(Cl)c2)c1	nt	-12%	-5%	nt	nt	nt
O=C(O)c1ccccc1C(=O)c1ccc(N2CCCC2)c([N+](=O)[O-])c1	24%	24µM*	-2%	9%	8%	10%
COCCCNC(=S)NNC(=O)c1cc(-c2ccncc2)nc2ccccc12	0%	8.5µM*	nt	8%	9%	-1%
CNC(=O)C(=O)Nc1nc(C23CC4CC(CC(C4)C2)C3)cs1	3.2µM*	-19%	nt	13%	2%	?
COc1ccc(-c2nc3c(c4c2C[C@H](c2ccccc2)OC4)CN(S(=O)(=O)c2ccc(Cl)c4nonc24)CC3)c(C)c1	nt	nt	13%[9.22 µM]	nt	nt	nt
Cn1c(Sc2ccc(-c3cccnc3)n2C)ccc1-c1cccnc1	nt	nt	-8%[9.22 µM]	nt	nt	nt
Cc1cc2nc(-c3ccc(=O)[nH]c3)n(Cc3ccccc3)c2cc1C	11%	15µM*	nt	?	2%	-4%
COc1ccc(CCNC(=O)c2cc(COc3c(C)cccc3C)on2)c(OC)c1	30%	?	nt	?	18%	19%
Cc1oc(C(C)(C)C)cc1C(=O)Nc1ccc2c(c1)OCCO2	nt	12µM*	30%	nt	nt	nt
COc1ccc(/C=C/C(=O)OCC(=O)Nc2ccc(OC)c(S(=O)(=O)N3CCCCC3)c2)cc1	-3%	6µM*	11%	0%	15%	-2%
COc1ccccc1/C=C1/C(=O)N(c2ccccc2)N=C1C	0%	27µM*	nt	0%	0%	-1%
O=C(Nc1ccccn1)c1ccc2c(c1)OCO2	1.3µM*	12µM*	11µM*	?	-1%	3.2µM*
